Measurements: PubChem BioAssay (EPA / NIEHS)
Several values for one entry are separate records, joined by “and”; a condition that tells them apart may be missing. Equal entries are not always repeated. Activity calls are given as the source filed them. Rule for the calls: active = hit-call score of the fitted dose curve at least 0.9, where 1 is the maximum; inactive = score below 0.9.

test: BSK_BT_Bcell_Proliferation: Viability Assessment in the BioMAP Diversity Plus: BT Assay for B cell Proliferation (AID 2284227); details: primary human B cells with PBMC
Method: BSK_BT is a cell-based, multiplexed-readout assay that uses B cell and peripheral blood mononuclear cells, a human vascular primary cell co-culture, with measurements taken at 24 hours after chemical dosing in a microplate: 96-well plate.BSK_BT_Bcell_Proliferation is an assay component measured in the BSK_BT assay. It measures protein content, a form of viability reporter, as detected with absorbance signals by Sulforhodamine staining technology.Data from the assay component BSK_BT_Bcell_Proliferation was analyzed at the endpoint, BSK_BT_Bcell_Proliferation, in the positive analysis fitting direction relative to DMSO as the negative control and baseline of activity. Using a type of viability reporter, gain or loss-of-signal activity can be used to understand cellular changes in viability. To generalize the intended target to other relatable targets, this assay endpoint is annotated to the 'cell cycle' intended target family, where the subfamily is 'proliferation'.
The levels of cell surface (or secreted, indicated by the prefix "s") biomarker endpoints were measured by ELISA. Overt cytotoxicity to cells in confluent adherent cultures (all systems other than the BT system) was assessed by measuring total protein levels using sulforhodamine B (SRB) staining in parallel cultures at the time of biomarker measurements, indicated as SRB endpoints. For proliferation assays for adherent cell types, individual cell types are cultured at sub-confluence and relative cell numbers quantified by SRB staining at time points optimized for each system (48 h: 3C and CASM3C systems; 72 h: BT and HDF3CGF systems; 96 h: SAg system). SRB was performed by staining cells with 0.1% SRB after fixation with 10% TCA and reading wells at 560 nm.Viability and proliferation of PBMC (T cells) was quantified by Alamar Blue reduction for the SAg and BT systems. For PBMC viability (referred to as PBMC Cytotoxicity within the assay endpoint names), cells were plated (75,000/well in a 96-well plate) and then chemical samples added for 1 h before addition of activators, SEB and TSST-1 (20 ng/mL final concentration each). Cells were incubated for 90 h. Then, Alamar Blue (20 uL/well) (Invitrogen, Cat DAL1100) was added for 6 h, and the plates were read with a fluorescence microplate reader at 546/580 nm (excitation/emission). For PBMC proliferation, cells were plated and activated as above but incubated for only 16 h prior to addition of Alamar Blue. Plates were read after 6 h.

Row | SMILES | outcome | AC50
1 | Oc1c(Cl)cc(Cl)c(Cl)c1Cl | inactive | –
2 | CCCCC1C(=O)N(c2ccccc2)N(c2ccccc2)C1=O | inactive | –
3 | O=C(Oc1ccccc1)c1ccccc1C(=O)Oc1ccccc1 | – | 26.2 µM (active)
4 | CC/C=C\C/C=C\C/C=C\CCCCCCCC(=O)OC | – | 21.6 µM (active)
5 | CCc1cccc(C)c1N(C(=O)CS(=O)(=O)O)C(C)COC (stereo not given) | inactive | –
6 | CCOC(=O)C1=NN(c2ccc(Cl)cc2Cl)C(C)(C(=O)OCC)C1 (stereo not given) | inactive | –
7 | CCCCCCOC(=O)CCCCC(=O)OCCCCCC | inactive | –
8 | CC(Cl)COP(=O)(OCC(C)Cl)OCC(C)Cl (stereo not given) | inactive | –
9 | CC1(C)CC(O)CC(C)(C)N1[O] | inactive | –
10 | CCCCCCCO | inactive | –
11 | C=CC(=O)OCCCCCCOC(=O)C=C | – | 13.2 µM (active)
12 | C=CC(=O)OCCCCCCCC(C)C | inactive | –
13 | C=CC(=O)OCC(C)OCC(C)OCC(C)OC(=O)C=C (stereo not given) | – | 11.5 µM (active)
14 | O=C1CCCCCCCCCCC1 | inactive | –
15 | CC(C)[N+](C)(CCOC(=O)C1c2ccccc2Oc2ccccc21)C(C)C | inactive | –
16 | CC(C)c1cccc(C(C)C)c1N | inactive | –
17 | CCCCCC1=CCCC1=O | inactive | –
18 | CCN1CN(CC)CN(CC)C1 | inactive | –
19 | COc1ccc(C(=O)/C(Br)=C\C(=O)O)cc1 | – | 25.4 µM (active) and 18.6 µM (active)
20 | Fc1ccc(Br)cc1 | inactive | –

Row | SMILES | outcome | AC50
21 | O=C1CCCCCCCCCCCN1 | inactive | –
22 | O=C(O)C(F)(F)C(F)(F)C(F)(F)C(F)(F)C(=O)O | inactive | –
23 | CC/C=C\CCOC(=O)c1ccccc1O | inactive | –
24 | COC(OC)(C(=O)c1ccccc1)c1ccccc1 | inactive | –
25 | Nc1cccc(N)n1 | inactive | –
26 | CCOC(=O)C1=NOC(c2ccccc2)(c2ccccc2)C1 | inactive | –
27 | CCOC(=O)/C=C\C(=O)OCC | inactive | –
28 | c1ccc2c(c1)[nH]c1ccccc12 | inactive | –
29 | COc1ccc(C(=O)c2ccccc2)c(O)c1 | inactive | –
30 | O=C(Cl)c1c(Cl)c(Cl)c(C(=O)Cl)c(Cl)c1Cl | inactive | –
31 | CCNc1nc(NC(C)(C)C)nc(OC)n1 | inactive | –
32 | Cc1c(O)cccc1O | inactive | –
33 | Clc1cc(Cl)c(Cl)c(Cl)c1Cl | inactive | –
34 | CCCCCCCCCCCC(C)=O | inactive | –
35 | CCCCCCCCC(CO)CCCCCC (stereo not given) | inactive | –
36 | C=CC(=O)NC(C)(C)C | inactive | –
37 | C=CC(=O)NCOCCCC | inactive | –
38 | CC(C)CCCCCOC(=O)CS | inactive | –
39 | C=CCCCCCCCCC=O | inactive | –
40 | CC(c1cc(C(C)(C)C)cc(C(C)(C)C)c1O)c1cc(C(C)(C)C)cc(C(C)(C)C)c1O | – | 28.1 µM (active)
